# Hit rate of the full screen: of about 2,400 compounds, about 220 (9.2%) were called active. What follows is part of a selection rich in actives, with near analogues and random picks from the rest. A number with no mark means an inactive call.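 The calls were made as follows: active = signal change above the mean of dofetilide-free buffer controls plus 3 SD, so a positive margin; inactive = the rest.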
# Test: thallium signal changes without hERG – cell-based, CHO-K1 parental line, FluxOR thallium flux, counter-screen for hERG block protection project, confirmation (AID 1839);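 also: compounds applied alone with no dofetilide to cells lacking hERG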
# Settings: CHO-K1 parental cells, FluxOR thallium flux fluorescence; at 10 µM
row,Compound,"signal change vs control minus 3*SD hit threshold (margin above threshold, higher = more increase)"
1,O=C(COC(=O)c1cnccn1)c1ccc(Cl)cc1,-30.4%
2,COc1cccc(C=NCC(C)N=Cc2cccc(OC)c2O)c1O (configuration not stated),-13.1%
3,CN(C)CCOC(=O)C1(c2ccccc2)CCCC1,-31.9%
4,CCSc1nc2c(sc3ccccc32)c(=O)n1C(C)C,-0.8%
5,O=C(Nc1ncc(Br)s1)C(Cc1ccccc1)n1cccc1 (configuration not stated),6.9% (active)
6,CCc1ccc(/C=C/C(=O)c2cc(Br)ccc(=O)c2O)cc1,-23.5%
7,O=C(NC(=S)NCc1ccccc1)c1ccc(Br)o1,39.2% (active)
8,CCc1nnc(NC(=O)c2c(C)nn(-c3ccccc3)c2Cl)s1,-14.1%
9,NC(=O)c1nn2c(C(F)(F)F)cc(-c3ccccc3)nc2c1Br,-26%
10,O=C(CCn1c(=S)[nH]c2cc3c(cc2c1=O)OCO3)NCc1ccc(Cl)cc1,-22.3%
11,Cc1sc2nc[nH]c(=S)c2c1-c1ccccc1,9.4% (active)
12,Cn1c(=S)[nH]c2sc3c(c2c1=O)CCC(C(C)(C)C)C3 (configuration not stated),32% (active)
13,C=CCn1c(=S)[nH]c2nc3c(cc2c1=O)CCCC3,-15.7%
14,CCCOc1ccc(OC(=O)c2ccc(Br)o2)cc1,-5.2%
15,COc1ccc(-c2oc3ccccc3c(=O)c2OC(C)=O)cc1,-22.3%
16,CCOc1ccc(NC(=S)NS(=O)(=O)c2cc(Br)ccc2OCC)cc1,-3.6%
17,CCn1c(O)c(N=NC2=NC(=O)CS2)c2cc(C)ccc21,-27.3%
18,Cc1ccc(C(=O)n2c(-c3ccccc3)cnc2SCC(=O)Nc2ccc(C)cc2C)cc1,-8.7%
19,COC(=O)c1sc(NC(=S)NC(=O)c2ccc(C)cc2)nc1C,-19.1%
20,CCNC(=S)Nc1scc(-c2ccccc2)c1C(=O)OCC,-20.8%
21,C/C(=N\Nc1nc(C)c(C)s1)c1ccc([N+](=O)[O-])cc1,-17.3%
22,O=C(NCCCN1CCCC1=O)c1ccc(OC(F)(F)F)cc1,-32.6%
23,C=CCc1cccc(C2Nc3ccccc3C(=O)N2O)c1O (configuration not stated),-26.4%
24,N#CCCN(Cc1ccccc1)C(=S)NC(=O)c1ccccc1,-30.7%
25,CC(C)CSC1=NSC2=NC(=O)/C(=C\c3ccccc3)C(=N)N12,-21.5%
26,CCCCC1C2=C(CCCC2=O)OC2=C1C(=O)CCC2,-34.5%

row,Compound,"signal change vs control minus 3*SD hit threshold (margin above threshold, higher = more increase)"
1,CN(C)S(=O)(=O)c1cc(NC2CC(=O)N(c3ccc(F)cc3)C2=O)ccc1Cl (configuration not stated),-30.5%
2,CCn1c(SCC(N)=O)nc2sc3c(c2c1=O)CCCC3,-14.4%
3,COc1ccc(C(=O)NNC(=O)C(=O)Nc2ccc(C)cc2)cc1,-5.7%
4,COc1ccc(-n2nc(C)cc2Nc2ccccc2C(=O)O)cc1,0.3% (active)
5,CCNC(=S)Nc1nc2c(cc1C(=O)OCC)CCCC2,-12.5%
6,CCc1cc2c(=O)n(CCC(C)C)c(=S)[nH]c2s1,26.1% (active)
7,CCOc1ccc(C(=O)N(CN2CCCC2=O)c2ccc(C)cc2)cc1,7.5% (active)
8,C=CCNC(=S)NC(=O)c1ccc(C)c(Br)c1,-26.8%
9,CC(=O)NC(CSC(CC(=O)c1ccco1)c1ccc(C)cc1)C(=O)O (configuration not stated),-32.8%
10,C/C(Nc1cccc(F)c1)=C(/C#N)C(N)=O,-24.1%
11,CCOc1ccc2nc(/N=C/c3nc(-c4ccc(Br)cc4)oc3O)sc2c1,-17.1%
12,O=C(NC(=S)N1CCCc2ccccc21)c1ccccc1,-30.8%
13,CC(C)(C)NC(=O)CN(C(=O)CS(=O)CC(=O)Nc1ccc(F)cc1)c1cccc(F)c1 (configuration not stated),-27.9%
14,Cc1ccc(C(=O)Sc2cccccc2=O)cc1,-20.3%
15,COc1ccc(N2CCN(C(=S)NC(=O)c3cccs3)CC2)c([N+](=O)[O-])c1,-27.4%
16,Cc1ccc(Nc2cc(C)nn2-c2nc(C)cc(=O)[nH]2)cc1,15.1% (active)
17,CCN(CC)c1ccc(NC(=S)NC(=O)c2ccco2)cc1,-1.8%
18,CCC(=O)N1CCN(c2nc(CC)nc3sc4c(c23)CCCC4)CC1,-56%
19,CC(C)(C)NC(=O)C(=O)NNC(=O)COc1ccccc1,-32.8%
20,COc1cccc2sc(Nc3nnc(-c4cccs4)o3)nc12,14.3% (active)
21,O=[N+]([O-])c1cc(S(=O)(=O)/N=C(/c2ccccc2)N2CCOCC2)ccc1Cl,-31.7%
22,O=C(O)CCSc1ncnc2sc(-c3ccccc3)cc12,-4.3%
23,CCOc1ccc(NC(=S)NC(=O)c2ccco2)cc1,-15.7%
24,CCNC(=O)C/C(C)=N/NC(=O)C(=O)Nc1ccc(CC)cc1,-7.4%
25,O=S(=O)(NC(=S)NC1CCCCC1)c1ccc(Cl)cc1,-16.4%
26,CCOC(=O)N1CCN(C(=O)COC(=O)c2cc(Cl)c(O)c(Cl)c2)CC1,-24.7%
